CYP2C19 act = increases human CYP2C19 enzyme activity | P33261 | recombinant CYP2C19, luciferin-H EGE luminescence; hits give high values; 0 = fully inhibited enzyme, 1 = untreated enzyme | activation factor at 5 µM | 96,000 tested, under 10 active | AID 1025;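 active means activation factor of at least 2 at 5 µM in the primary screen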
Target sequence (P33261 whole entry, looked up): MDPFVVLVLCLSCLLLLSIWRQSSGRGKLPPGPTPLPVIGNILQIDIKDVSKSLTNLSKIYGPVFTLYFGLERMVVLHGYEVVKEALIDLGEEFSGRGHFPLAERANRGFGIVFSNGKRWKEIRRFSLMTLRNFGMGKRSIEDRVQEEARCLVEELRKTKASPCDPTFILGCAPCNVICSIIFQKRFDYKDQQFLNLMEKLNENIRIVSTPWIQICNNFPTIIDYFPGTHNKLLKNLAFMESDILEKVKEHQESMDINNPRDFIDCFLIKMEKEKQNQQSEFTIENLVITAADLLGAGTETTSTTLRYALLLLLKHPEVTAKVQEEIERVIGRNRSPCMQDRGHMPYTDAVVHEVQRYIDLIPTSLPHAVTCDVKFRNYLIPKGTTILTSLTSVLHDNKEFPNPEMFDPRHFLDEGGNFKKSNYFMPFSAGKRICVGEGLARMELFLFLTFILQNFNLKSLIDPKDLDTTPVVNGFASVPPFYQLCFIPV
CYP2C9 activ = increases human cytochrome P450 2C9 activity; P11712; recombinant CYP2C9, luciferin-H conversion, luminescence; hits give high values; factor 1 = untreated enzyme, 0 = blocked; activation factor at 5 µM; 96,000 compounds, 1.4% hits; AID 1024;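 active means activation factor of 2 or more for CYP2C9 at a 5 µM dose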
CYP2C9 inhib = inhibitors of human CYP2C9. P11712. CYP2C9 Supersomes, luciferin-H conversion, luminescence. inhibition, % at 5 µM. 96,000 compounds, 20% hits. AID 777;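 active means blocking of liver enzyme CYP2C9 beyond about 50% at 5 µM, limit read from the data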
EphB4 antag = EphB4-ephrin-B2 interaction antagonism; EphB4 LBD / TNYL-RAW-Alexa532 peptide, fluorescence polarization; 97,000 compounds, 0.15% hits; AID 720; P54760; inhibition, % at 7 µM;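 active means inhibition above the screen-wide mean inhibition plus 3 SD, cut at about 15% in these data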
CYP2C19 inhib = human CYP2C19 inhibition; CYP2C19 Supersomes, luciferin-H EGE luminescence, 30 min; inhibition, % at 5 µM; 96,000 compounds, 21% hits; AID 778;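 active means CYP2C19 inhibition above a set limit at 5 µM in the primary screen, cut at about 50% in these data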
Hits are given with their value; i = inactive; nt = not tested or not shown. Most compounds without a hit are left out; they make up all but 27% or so of the library.

SMILES	CYP2C19 act	CYP2C9 activ	CYP2C9 inhib	EphB4 antag	CYP2C19 inhib
Cn1c(=O)c2c(nc(N3CCN(c4ccccn4)CC3)n2Cc2ccccc2Cl)n(C)c1=O	i	i	i	i	i
COc1cc(C(N)=O)ccc1OCc1ccccc1	i	i	i	i	i
O=C(CCn1nnc2ccccc2c1=O)N[C@@H](Cc1ccccc1)C(=O)O	i	i	i	i	i
CCOC(=O)COn1c(=O)c(C)[n+]([O-])c2ccccc21	i	i	i	i	i
CCN(CC(=O)Nc1ccc2c(c1)OCCO2)C(=O)c1cccc(S(=O)(=O)N2CCOCC2)c1	i	i	i	i	i
Cc1nc2c(C#N)c[nH]n2c(=O)c1Cc1ccccc1	i	i	63	i	i
CCOc1ccc(N(CC(=O)NC(C)CC)S(C)(=O)=O)cc1 (stereo not given)	i	i	i	i	65
COc1ccc2nc(-c3ccco3)c(-c3ccco3)nc2c1	i	i	56.0	i	i
Cc1ccccc1P(=O)(CO)c1ccccc1C	i	i	i	i	i
Cc1cccc(-c2c3c(=O)n(C)c(=O)n(C)c3cn2-c2ccccc2O)c1	i	i	71.3	i	i
Cc1ccc(S(=O)(=O)N2CCCC(c3nnc4n3-c3ccccc3SC4)C2)cc1 (stereo not given)	i	i	i	i	i
CCc1c(C)c(C#N)c2nc3ccccc3n2c1N1CCN(c2cc(C)ccn2)CC1	i	i	67	i	i
CSc1ccccc1NC(=O)CCn1c(=O)sc2ccccc21	i	i	i	i	51.5
N#Cc1nc(-c2ccc(F)cc2)oc1NCc1cccc2c1OCO2	i	i	63.0	nt	i
CCC1CCCCN1C(=O)CSc1nnc(-c2ccc(Cl)cc2)o1 (stereo not given)	i	i	i	i	82.5
COC(=O)CNC(=O)c1c(-c2c(Cl)cccc2Cl)noc1C	i	i	58.3	i	i
CN1/C(=C/C(=O)c2nc(S(C)(=O)=O)ncc2Cl)C(C)(C)c2ccccc21	i	i	i	i	i
CCOC(=O)c1c(-c2ccccc2)nnn1-c1nc(OCC)nc(N2CCCCC2)n1	i	i	60	nt	88
C=CCn1c(SCn2nnc3ccccc3c2=O)nnc1-c1ccc(Br)cc1	i	i	75.2	i	75.6
COC(=O)c1ccccc1OCC(=O)NC1CCCCC1	i	i	i	i	64
COc1ccc(C(c2nnnn2C(C)(C)C)N2CCN(c3nc4ccccc4s3)CC2)cc1 (stereo not given)	i	i	63.2	nt	i
CCc1ccc(CNc2ccc3c(c2)ncn3C)cc1	i	i	i	i	70
CCOC(=O)c1ccc(NC(=O)CCc2nc(-c3ccc(C)cc3)no2)cc1	i	i	94.2	i	70.1
O=C(CC(C(=O)N1CCc2ccccc21)n1ccnc1)NCc1ccccc1 (stereo not given)	i	i	72.8	i	100.4
COc1ccc(CCNC(=O)CCS(=O)(=O)c2ccc3c(c2)CCN3C(C)=O)cc1OC	i	i	i	i	i
SMILES	CYP2C19 act	CYP2C9 activ	CYP2C9 inhib	EphB4 antag	CYP2C19 inhib
COc1cccc(-n2c(SCC(N)=O)nc3c([nH]c4ccccc43)c2=O)c1	i	i	51.6	nt	i
CC(C)(C)C(=O)COC(=O)c1ccc(O)cc1	nt	nt	nt	i	nt
CNC(=O)CN(C)S(=O)(=O)c1ccc(OC)c(Cl)c1	i	i	i	i	i
O=C(c1ccco1)N1CCN(c2ncnc3scc(-c4cccs4)c23)CC1	i	i	i	i	i
CSc1nc(C)cc(-n2cc(F)c(=O)[nH]c2=O)n1	i	i	i	i	i
CC(=O)C(Sc1nc(N2CCOCC2)nc(N2CCOCC2)n1)C(=O)Nc1ccccc1 (stereo not given)	i	i	55	i	i
CCOC(=O)c1sc(N)c(C#N)c1CSc1nc2ccc(OCC)cc2[nH]1	i	i	97	nt	93
O=S(=O)(NCC(c1ccccc1)N1CCNCC1)c1ccc(Cl)cc1 (stereo not given)	i	i	i	i	60
COC(=O)c1ccccc1NC(=O)CN(C)S(=O)(=O)c1ccc(OC)c(C)c1	i	i	i	i	100
COC(=O)CNC(c1ccccc1)c1cc(Br)ccc1NC(=O)OCc1ccccc1 (stereo not given)	i	i	74	i	i
CCC(=O)c1ccc(N2CCOCC2)c(F)c1	nt	nt	nt	i	nt
Nc1nc2ccccc2n1CCOc1ccccc1Cl	i	i	i	i	56
CCOC(=O)C(CC)n1cnc2c(nnn2-c2ccc(C)cc2)c1=O (stereo not given)	i	i	50	i	i
CSC1=NCCN1C(=O)c1c(F)cccc1Cl	i	i	i	i	i
COc1ccc(N2CCN(Cc3nc(N)nc(Nc4ccc(C)c(Cl)c4)n3)CC2)cc1	i	i	68	i	59
COC(=O)c1c(NC(=O)Cc2ccccc2)sc(C)c1C	i	i	i	i	i
CCC(C)C(=O)Nc1nc(C)c(-c2csc(Nc3ccc(Cl)cc3)n2)s1 (stereo not given)	i	i	57.6	i	i
CCOC(=O)Nc1cccc(OCC(=O)Nc2ccccc2OC)c1	nt	nt	nt	i	nt
CCOc1ccc2nc3c(cc2c1)CN(CCCO)C(=NCCOC)S3	i	i	82.7	i	67.1
CCOC(=O)C1/C(=N\O)CC(C)(O)C(C(=O)OCC)C1c1ccc(N(C)C)cc1 (stereo not given)	i	i	i	i	83.6
Cc1ccccc1N(CC(=O)N/N=C/c1ccccc1Cl)C(=O)c1ccccc1	i	i	i	i	i
CCOc1ccccc1NC(=O)c1ccc(F)c(S(=O)(=O)N2CCC3(CC2)OCCO3)c1	i	i	58	i	58
CCOc1ccc(S(=O)(=O)NCc2ccccn2)cc1	i	i	i	i	74
CC(C)N=Cc1c(O)[nH]c2ccccc12	i	i	54	i	i
CC(C)CCNC(=O)CSc1nc2ccccc2c(=O)[nH]1	i	i	i	i	i
SMILES	CYP2C19 act	CYP2C9 activ	CYP2C9 inhib	EphB4 antag	CYP2C19 inhib
CCOC(=O)c1c(C)c(C(=O)NCc2ccco2)c(C)n1Cc1ccccc1	i	i	i	i	i
COc1ccc(-c2nnc3n2N=C(c2ccccc2)CS3)cc1OC	i	i	75.6	nt	52.3
Cc1cc(N2CCOCC2)c(F)cc1C(=O)c1ccccc1	i	i	i	i	59
CC(=O)C1=C(C)NC(C)=C(C(C)=O)C1c1cccs1	i	i	61.6	i	93.7
CCc1ccccc1NC1=NCC(=O)N1Cc1ccccc1	i	i	i	i	i
CCC(C)(C)n1nnnc1CN1CCC(O)(c2cccc(C(F)(F)F)c2)CC1	nt	nt	nt	i	nt
CSc1sc2ccccc2[n+]1CCCS(=O)(=O)[O-]	i	i	i	i	i
COc1ccc2c(c1)C(=O)N(c1ccccc1OC)C(=O)C2(C)C	i	i	63	i	84
